Results on eight compounds are retold here after PubChem BioAssay (EPA / NIEHS).

Inconclusive results are not listed. Activity calls are given as the source filed them. Rule for the calls, unless noted: active = hit-call score of the fitted dose curve at least 0.9, where 1 is the maximum; inactive = score below 0.9.

Test [1] addresses Glucocorticoid receptor (Homo sapiens) (UniProt P04150). As to the kind of experiment: ATG_GR_TRANS: Attagene TRANS-FACTORIAL HepG2 Assay for human Glucocorticoid Receptor (GR) (AID 2282978; active = hit-call score of the fitted dose curve at least 0.9, where 1 is the maximum;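 note: activators score as hits since higher reporter transcript over DMSO is fitted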). Conditions: HepG2 Attagene TRANS GR reporter, mRNA transcription. Put shortly: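 Multiplexed TRANS reporter system, HepG2; 24 h exposure; RNA → oligo(dT) RT → reporter-specific PCR → 6-FAM primer extension → HpaI cut → CE fluorescence. Gain-of-signal vs DMSO.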

Test [2] has as its target Oxysterols receptor LXR-alpha (Homo sapiens) (UniProt Q13133). As to the kind of experiment: ATG_LXRa_TRANS: Attagene TRANS-FACTORIAL HepG2 Assay for human Liver X Receptor alpha (LXRa) (AID 2282980; active = hit-call score of the fitted dose curve at least 0.9, where 1 is the maximum). Conditions: HepG2 Attagene TRANS reporter, LXRa transactivation. Put shortly: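 Transient HepG2 transfectants, 24 h dosing, RT-PCR/CE mRNA reporter quantitation; gain-of-signal vs DMSO.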

The target of test [3] is Oxysterols receptor LXR-beta (Homo sapiens) (UniProt P55055). As to the kind of experiment: ATG_LXRb_TRANS: Attagene TRANS-FACTORIAL HepG2 Assay for human Liver X Receptor beta (LXRb) (AID 2282981; active = hit-call score of the fitted dose curve at least 0.9, where 1 is the maximum). Conditions: HepG2 Attagene TRANS GAL4-LXRb reporter, mRNA. In outline:
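After 24 h of chemical treatment, transfected HepG2 cells yield total RNA; reporter cDNA is PCR-amplified, FAM-labelled, HpaI-cut and run on capillary electrophoresis. Signal reflects chimeric LXRb-Gal4 activity on GAL4-UAS reporters.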

Test [4] is described as follows: ATG_M_32_TRANS: Attagene TRANS-FACTORIAL HepG2 Assay for M32 Transcription Factor (Internal Marker) (AID 2282984; active = hit-call score of the fitted dose curve at least 0.9, where 1 is the maximum;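 note: transcript level of a background control reporter unit measured by RT-PCR and capillary electrophoresis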). Conditions: HepG2 Attagene TRANS M32 internal marker reporter. In outline: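 Cell-based TRANS-format assay in HepG2: exogenous chimeric GAL4 reporter units transiently expressed, compounds applied 24 h. Reporter mRNA detected by RT-PCR plus capillary electrophoresis; this readout is an internal background marker.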

Test [5] concerns the target Nuclear receptor subfamily 4 group A member 2 (Homo sapiens) (UniProt P43354). As to the kind of experiment: ATG_NURR1_TRANS: Attagene TRANS-FACTORIAL HepG2 Assay for human Nuclear Receptor Related Protein 1 (NURR1) (AID 2282985; active = hit-call score of the fitted dose curve at least 0.9, where 1 is the maximum). Conditions: HepG2 Attagene TRANS reporter, mRNA readout. In outline:
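Measures transcriptional activation by an exogenous NR-Gal4 chimera in transfected HepG2 liver cells. After 24 h, reporter RNA is reverse-transcribed, amplified and resolved by capillary electrophoresis; DMSO defines baseline.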

Test [6] has as its target Transcriptional activator Myb (Homo sapiens) (UniProt P10242). As to the kind of experiment: ATG_Myb_CIS: Attagene CIS-FACTORIAL HepG2 Assay for human Myeloblastosis (Myb) Proto-Oncogene Transcription Factor (AID 2282986). Conditions: HepG2 Attagene CIS-FACTORIAL Myb reporter transcription; actives raise or lower the signal. Put shortly: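 Endogenous transcription factor activity at a Myb-responsive cis element is reported in human liver HepG2 cells after 24 h chemical treatment. Reporter mRNA is detected by RT-PCR and capillary electrophoresis fluorescence, with DMSO as baseline.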

Test [7] can be described thus: ATG_NFI_CIS: Attagene CIS-FACTORIAL HepG2 Assay for human Nuclear Factor I (NFI) (AID 2282989). Conditions: HepG2 cis-regulatory reporter, NFI response element transcription; actives raise or lower the signal. In outline: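 Reporter transcripts were measured by RT-PCR with fluorescent primer extension and capillary electrophoresis 24 h post-treatment. HepG2 cells carried transiently transfected cis-regulated reporter constructs reporting endogenous factor activity; gain or loss fitted against DMSO baseline.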

Test [8] deals with Myc proto-oncogene protein (Homo sapiens) (UniProt P01106). As to the kind of experiment: ATG_Myc_CIS: Attagene CIS-FACTORIAL HepG2 Assay for human Myelocytomatosis (Myc) Proto-Oncogene Transcription Factor (AID 2282990). Conditions: HepG2, Attagene cis-reporter transcription factor activity; actives raise or lower the signal. Put shortly:
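HepG2, transient MRTU transfection (cis promoters, endogenous TFs); 24 h dosing; TriZol RNA → oligo(dT) RT → PCR → 6-FAM primer extension → HpaI cut → CE. Bidirectional fit vs DMSO.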

A short description of test [9]: ATG_NRF2_ARE_CIS: Attagene CIS-FACTORIAL HepG2 Assay for human Nuclear Factor Erythroid 2 Related Factor 2 (NFR2) response to Antioxidant Response Elements (ARE) (AID 2282992).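 For AC50: reporter mRNA level measured by RT-PCR and capillary electrophoresis fluorescence.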 Conditions: HepG2 Attagene ARE/NRF2 reporter, transcription factor activity; actives raise or lower the signal. In outline:
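Readout: reporter mRNA quantified by RT-PCR plus FAM-labelled primer extension, HpaI digestion and capillary electrophoresis, 24 h after dosing transfected HepG2 cells. Gain or loss of signal is fitted bidirectionally against DMSO baseline.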

A short description of test [10]: ATG_Oct_MLP_CIS: Attagene CIS-FACTORIAL HepG2 Assay for human Octamer-Binding Transcription Factor (Oct) (AID 2282993). Conditions: HepG2 Attagene cis-factorial Oct reporter, mRNA; actives raise or lower the signal. Put shortly: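 Readout is reporter transcript level from RT-PCR with fluorescent primer extension and capillary electrophoresis, fitted in both directions against DMSO. Transfected HepG2 reporter units report endogenous factor activity after 24 h dosing.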

The target of test [11] is Cellular tumor antigen p53 (Homo sapiens) (UniProt P04637). As to the kind of experiment: ATG_p53_CIS: Attagene CIS-FACTORIAL HepG2 Assay for human p53 Transcription Factor (AID 2282994). Conditions: HepG2 p53 cis-element reporter, Attagene mRNA; actives raise or lower the signal. In outline:
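Read-out: reporter mRNA by RT-PCR plus capillary electrophoresis with fluorescence detection. Human HepG2 liver cells carried transfected multi-reporter cis-element constructs, dosed 24 h. Gain or loss of signal fitted bidirectionally against DMSO control.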

A short description of test [12]: BSK_3C_uPAR: BioMAP Diversity Plus: 3C Assay for Urokinase-type plasminogen activator receptor (uPAR) Biomarker Activity (AID 2282998). Conditions: BioMAP 3C HUVEC, uPAR biomarker ELISA; actives raise or lower the signal. In outline: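 Cell-surface uPAR on HUVEC (3C system) read by ELISA at 24 h post-treatment, with DMSO as baseline and fitting in both directions. Parallel cultures stained with SRB to flag overt cytotoxicity.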

Test [13] is described as follows: BSK_3C_VCAM1: BioMAP Diversity Plus: 3C Assay for Vascular cell adhesion molecule 1 (VCAM1) Biomarker Activity (AID 2282999). Conditions: BioMAP 3C HUVEC, VCAM1 ELISA, cytokine-stimulated; actives raise or lower the signal. Put shortly:
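Activity fitted in both directions relative to DMSO, with ELISA measurement of the surface marker on primary HUVEC (3C) at 24 h post-treatment; parallel SRB staining (0.1% SRB, TCA-fixed, 560 nm) flagged overt cytotoxicity.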

Test [14] can be described thus: ATG_M_06_TRANS: Attagene TRANS-FACTORIAL HepG2 Assay for M06 Transcription Factor (Internal Marker) (AID 2282983; active = hit-call score of the fitted dose curve at least 0.9, where 1 is the maximum). Conditions: HepG2 Attagene TRANS M06 internal marker reporter. In outline:
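Human liver HepG2 cells bearing transiently transfected chimeric NR-GAL4 reporter units were treated with chemicals for 24 h. Total RNA was reverse-transcribed, reporter sequences amplified and labelled, then quantified by capillary electrophoresis. Activity was fitted upward relative to DMSO.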

The nature of test [15]: ATG_NF_kB_CIS: Attagene CIS-FACTORIAL HepG2 Assay for human Nuclear Factor Kappa B (NF-kB) (AID 2282991). Conditions: HepG2 Attagene cis-factorial NF-kB reporter mRNA; actives raise or lower the signal. Put shortly: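 Multiplexed cis-reporter assay in transiently transfected HepG2. 24 h treatment; RNA isolated, RT-PCR, labelled fragments resolved by CE. DMSO baseline.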

Test [16] addresses Estrogen-related receptor gamma (Homo sapiens) (UniProt P62508). As to the kind of experiment: ATG_ERRg_TRANS: Attagene TRANS-FACTORIAL HepG2 Assay for human Estrogen-Related Receptor gamma (ERRg) (AID 2282977; active = hit-call score of the fitted dose curve at least 0.9, where 1 is the maximum;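 note: hits increase reporter signal over DMSO so potencies reflect activators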). Conditions: HepG2 Attagene TRANS reporter, ERRg transactivation. In outline: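 Exogenous NR-Gal4 chimera activity was assessed in HepG2 cells bearing transfected GAL4-UAS reporters. After 24 h dosing, total RNA underwent RT-PCR, fluorescent primer extension and HpaI digestion before capillary electrophoresis, with gain of signal scored against DMSO.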

Test [17] has as its target Bile acid receptor (Homo sapiens) (UniProt Q96RI1). As to the kind of experiment: ATG_FXR_TRANS: Attagene TRANS-FACTORIAL HepG2 Assay for Farnesoid X Receptor (FXR) (AID 2282979; active = hit-call score of the fitted dose curve at least 0.9, where 1 is the maximum;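 note: hits raise reporter mRNA above DMSO so AC50 marks FXR activation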). Conditions: HepG2 Attagene TRANS FXR-GAL4 reporter transcription. Put shortly: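 Chimeric FXR-GAL4 activity in transiently transfected human HepG2 liver cells is scored as induction of reporter mRNA after 24 h of dosing. Detection uses RT-PCR with fluorescent labelling and capillary electrophoresis, with DMSO serving as baseline.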

Oxysterols receptor LXR-alpha (Homo sapiens), sequence (Q13133 whole entry, looked up): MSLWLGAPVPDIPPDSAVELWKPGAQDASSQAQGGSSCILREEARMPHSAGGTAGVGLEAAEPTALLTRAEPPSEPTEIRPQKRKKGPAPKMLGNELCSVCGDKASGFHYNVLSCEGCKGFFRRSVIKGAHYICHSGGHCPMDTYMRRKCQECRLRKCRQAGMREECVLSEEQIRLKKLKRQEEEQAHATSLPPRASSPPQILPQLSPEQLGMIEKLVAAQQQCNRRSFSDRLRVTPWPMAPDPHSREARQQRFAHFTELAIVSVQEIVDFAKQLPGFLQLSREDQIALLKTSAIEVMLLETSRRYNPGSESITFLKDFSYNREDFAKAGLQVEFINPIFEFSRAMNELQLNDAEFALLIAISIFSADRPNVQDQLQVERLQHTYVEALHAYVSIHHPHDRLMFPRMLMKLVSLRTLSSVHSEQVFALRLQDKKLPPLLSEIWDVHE
Cellular tumor antigen p53 (Homo sapiens), sequence (P04637 whole entry, looked up): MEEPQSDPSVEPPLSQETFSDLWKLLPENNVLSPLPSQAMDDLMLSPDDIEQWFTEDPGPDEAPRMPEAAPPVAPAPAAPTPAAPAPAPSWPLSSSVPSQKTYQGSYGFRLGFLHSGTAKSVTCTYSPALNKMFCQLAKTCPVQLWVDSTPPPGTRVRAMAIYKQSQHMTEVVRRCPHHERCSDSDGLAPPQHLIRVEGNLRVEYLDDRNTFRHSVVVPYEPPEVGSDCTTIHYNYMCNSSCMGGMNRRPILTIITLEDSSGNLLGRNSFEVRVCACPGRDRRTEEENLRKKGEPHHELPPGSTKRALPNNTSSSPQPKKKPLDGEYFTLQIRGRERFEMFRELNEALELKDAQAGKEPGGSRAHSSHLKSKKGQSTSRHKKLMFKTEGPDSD
Transcriptional activator Myb (Homo sapiens), sequence (P10242 whole entry, looked up): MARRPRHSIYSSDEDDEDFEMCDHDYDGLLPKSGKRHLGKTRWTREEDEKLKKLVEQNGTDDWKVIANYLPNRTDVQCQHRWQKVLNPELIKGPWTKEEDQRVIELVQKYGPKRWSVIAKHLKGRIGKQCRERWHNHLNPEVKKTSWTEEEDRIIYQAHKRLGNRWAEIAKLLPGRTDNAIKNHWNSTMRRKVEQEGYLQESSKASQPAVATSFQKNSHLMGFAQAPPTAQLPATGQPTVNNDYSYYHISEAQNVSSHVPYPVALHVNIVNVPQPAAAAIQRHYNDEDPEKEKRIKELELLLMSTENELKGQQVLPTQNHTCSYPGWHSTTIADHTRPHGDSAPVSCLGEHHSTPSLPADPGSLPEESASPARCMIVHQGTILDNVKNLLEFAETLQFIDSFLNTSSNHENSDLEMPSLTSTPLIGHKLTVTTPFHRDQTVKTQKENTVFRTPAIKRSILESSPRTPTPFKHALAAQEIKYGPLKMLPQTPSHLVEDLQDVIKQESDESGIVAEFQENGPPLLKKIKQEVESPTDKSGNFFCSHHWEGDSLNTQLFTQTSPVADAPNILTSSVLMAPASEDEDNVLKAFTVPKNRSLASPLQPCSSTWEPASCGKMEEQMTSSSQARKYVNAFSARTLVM
Glucocorticoid receptor (Homo sapiens), sequence (P04150 whole entry, looked up): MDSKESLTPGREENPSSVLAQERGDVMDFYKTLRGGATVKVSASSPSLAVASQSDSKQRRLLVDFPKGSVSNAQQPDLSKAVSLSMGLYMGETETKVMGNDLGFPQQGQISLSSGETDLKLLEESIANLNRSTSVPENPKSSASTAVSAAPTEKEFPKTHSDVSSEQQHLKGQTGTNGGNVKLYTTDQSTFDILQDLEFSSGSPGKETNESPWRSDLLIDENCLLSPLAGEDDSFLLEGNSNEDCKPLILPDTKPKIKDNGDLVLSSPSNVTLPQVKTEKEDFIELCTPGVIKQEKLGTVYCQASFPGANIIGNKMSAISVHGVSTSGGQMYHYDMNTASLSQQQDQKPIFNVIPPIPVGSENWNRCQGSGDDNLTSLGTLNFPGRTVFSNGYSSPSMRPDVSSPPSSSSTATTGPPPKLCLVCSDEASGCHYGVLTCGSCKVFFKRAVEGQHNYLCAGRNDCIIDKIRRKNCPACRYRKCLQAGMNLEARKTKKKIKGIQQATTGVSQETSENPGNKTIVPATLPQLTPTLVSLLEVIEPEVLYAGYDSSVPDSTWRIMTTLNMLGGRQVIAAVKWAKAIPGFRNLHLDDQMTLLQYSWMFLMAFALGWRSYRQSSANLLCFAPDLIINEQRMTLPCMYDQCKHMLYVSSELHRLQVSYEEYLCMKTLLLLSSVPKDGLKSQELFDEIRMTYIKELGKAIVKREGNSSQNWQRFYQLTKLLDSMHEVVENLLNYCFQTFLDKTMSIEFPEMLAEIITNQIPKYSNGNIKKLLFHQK
Oxysterols receptor LXR-beta (Homo sapiens), sequence (P55055 whole entry, looked up, the tested form may be a part): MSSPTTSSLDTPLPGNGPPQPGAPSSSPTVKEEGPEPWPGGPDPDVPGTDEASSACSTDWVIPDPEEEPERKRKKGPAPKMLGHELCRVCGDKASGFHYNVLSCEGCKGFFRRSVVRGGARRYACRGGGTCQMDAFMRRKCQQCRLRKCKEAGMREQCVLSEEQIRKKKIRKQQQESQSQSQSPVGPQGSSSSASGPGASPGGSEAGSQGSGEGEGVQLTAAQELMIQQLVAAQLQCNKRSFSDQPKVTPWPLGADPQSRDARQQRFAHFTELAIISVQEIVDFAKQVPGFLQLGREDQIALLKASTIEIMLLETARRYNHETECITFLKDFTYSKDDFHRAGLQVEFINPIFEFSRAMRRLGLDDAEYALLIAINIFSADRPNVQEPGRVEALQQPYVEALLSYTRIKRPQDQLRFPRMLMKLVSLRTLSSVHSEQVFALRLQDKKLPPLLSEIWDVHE
Myc proto-oncogene protein (Homo sapiens), sequence (P01106 whole entry, looked up): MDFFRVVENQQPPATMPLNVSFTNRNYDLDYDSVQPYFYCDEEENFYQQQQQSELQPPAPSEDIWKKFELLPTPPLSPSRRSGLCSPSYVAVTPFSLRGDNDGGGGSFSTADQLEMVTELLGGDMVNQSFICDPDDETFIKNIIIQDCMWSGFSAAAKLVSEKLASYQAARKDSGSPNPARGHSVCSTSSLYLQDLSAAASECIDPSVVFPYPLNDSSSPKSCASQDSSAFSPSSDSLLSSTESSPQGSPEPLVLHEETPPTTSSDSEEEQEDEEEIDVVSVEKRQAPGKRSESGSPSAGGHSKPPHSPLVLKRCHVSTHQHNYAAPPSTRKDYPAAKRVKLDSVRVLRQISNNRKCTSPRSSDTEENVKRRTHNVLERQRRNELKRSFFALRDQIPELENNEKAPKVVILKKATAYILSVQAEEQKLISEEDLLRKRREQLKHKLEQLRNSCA
Nuclear receptor subfamily 4 group A member 2 (Homo sapiens), sequence (P43354 whole entry, looked up, the tested form may be a part): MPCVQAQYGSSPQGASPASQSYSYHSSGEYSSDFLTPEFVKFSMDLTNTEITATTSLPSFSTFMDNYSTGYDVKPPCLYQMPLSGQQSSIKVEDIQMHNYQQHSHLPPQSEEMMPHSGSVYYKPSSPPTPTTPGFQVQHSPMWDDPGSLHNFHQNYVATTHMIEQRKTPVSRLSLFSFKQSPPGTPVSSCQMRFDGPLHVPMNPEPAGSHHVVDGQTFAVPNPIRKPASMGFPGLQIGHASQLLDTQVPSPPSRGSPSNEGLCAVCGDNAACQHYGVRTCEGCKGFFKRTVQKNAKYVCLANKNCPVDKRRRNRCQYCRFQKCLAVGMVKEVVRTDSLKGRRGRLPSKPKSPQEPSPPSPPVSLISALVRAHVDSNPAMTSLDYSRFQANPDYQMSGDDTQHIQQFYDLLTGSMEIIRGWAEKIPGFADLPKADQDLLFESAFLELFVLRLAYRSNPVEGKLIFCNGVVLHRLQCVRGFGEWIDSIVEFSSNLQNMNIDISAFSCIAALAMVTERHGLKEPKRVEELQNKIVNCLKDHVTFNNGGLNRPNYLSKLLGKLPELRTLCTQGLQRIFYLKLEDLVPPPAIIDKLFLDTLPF
Estrogen-related receptor gamma (Homo sapiens), sequence (P62508 whole entry, looked up, the tested form may be a part): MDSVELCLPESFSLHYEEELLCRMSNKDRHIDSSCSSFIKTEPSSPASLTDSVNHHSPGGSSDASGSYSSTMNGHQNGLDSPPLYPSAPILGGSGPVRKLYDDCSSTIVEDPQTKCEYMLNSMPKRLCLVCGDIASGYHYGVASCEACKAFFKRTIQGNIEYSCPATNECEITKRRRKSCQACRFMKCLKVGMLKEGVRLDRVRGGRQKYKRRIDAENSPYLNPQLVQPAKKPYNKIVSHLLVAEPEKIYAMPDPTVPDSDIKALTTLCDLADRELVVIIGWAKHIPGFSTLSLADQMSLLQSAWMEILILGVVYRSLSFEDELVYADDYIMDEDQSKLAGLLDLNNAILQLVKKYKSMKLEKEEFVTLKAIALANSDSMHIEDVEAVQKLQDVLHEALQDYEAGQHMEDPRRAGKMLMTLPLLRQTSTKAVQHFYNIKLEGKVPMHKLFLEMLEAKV
Bile acid receptor (Homo sapiens), sequence (Q96RI1 whole entry, looked up, the tested form may be a part): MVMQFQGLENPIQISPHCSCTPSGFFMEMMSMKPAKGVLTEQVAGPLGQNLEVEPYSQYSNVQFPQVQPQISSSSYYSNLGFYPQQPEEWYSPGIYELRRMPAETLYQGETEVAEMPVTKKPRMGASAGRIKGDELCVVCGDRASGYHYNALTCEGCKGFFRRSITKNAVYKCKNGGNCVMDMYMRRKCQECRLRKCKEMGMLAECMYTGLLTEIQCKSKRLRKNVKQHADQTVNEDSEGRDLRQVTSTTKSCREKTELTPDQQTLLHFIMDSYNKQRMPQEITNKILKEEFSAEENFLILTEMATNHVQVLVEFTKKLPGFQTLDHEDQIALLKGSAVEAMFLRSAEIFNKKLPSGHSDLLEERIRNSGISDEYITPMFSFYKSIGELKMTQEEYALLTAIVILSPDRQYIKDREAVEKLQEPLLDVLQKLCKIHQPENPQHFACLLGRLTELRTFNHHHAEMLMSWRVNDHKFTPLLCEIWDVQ

With `CC1(c2ccc(Oc3ccccc3)cc2)OC(=O)N(Nc2ccccc2)C1=O` (configuration not stated), the compound was called inactive in [1], in test [2], in [3], in test [4], in test [5] and in test [6]. In addition, the result in test [7], in test [8] and in [11] was inactive. The AC50 was 1.61 µM (active) in test [9], 2.01 µM (active) in test [10], 25.9 µM (active) in [12] and 33 µM (active) in test [13].

As to `CNC(=O)CSP(=S)(OC)OC`, the compound was called inactive in [2], in [3], in [14], in [4], in test [5] and in test [6]. Besides, the compound was called inactive in test [7], in test [8], in test [9], in [10], in [12] and in [13].

In the case of `[2H]C1([2H])[n+]2ccccc2-c2cccc[n+]2C1([2H])[2H]`, the outcome in test [1], in test [3], in test [14], in test [4], in [6] and in test [10] was inactive. Further, the result in test [11], in [12] and in test [13] was inactive. Also, the AC50 in test [7] was 50 µM (active); in test [8] it was 13.3 µM (active); in test [15], 13.2 µM (active); in [9], 14.8 µM (active).

For `COP(=O)(OC)OC=C(Cl)Cl`, the result in [3], in test [14], in [4], in [5], in test [6] and in test [7] was inactive. In addition, the call in [8], in test [15], in test [12] and in test [13] was inactive. Moreover, the values for the AC50 in test [9] and in test [10] were 35.7 µM (active) and 11.5 µM (active), respectively.

Consider `CC(C)(C)C(O)/C(=C\c1ccc(Cl)cc1Cl)n1cncn1` (configuration not stated), for which the compound was called inactive in [16], in test [3], in test [14], in test [4], in [6] and in [7]. The compound was called inactive in test [8], in test [9], in [10] and in test [11]. Besides, the results for the AC50 in [12] and in test [13] were 29.4 µM (active) and 25.3 µM (active), respectively.

For the compound `O=[N+]([O-])/N=C1\NCCN1Cc1ccc(Cl)nc1`, the result in test [1], in [17], in test [2], in test [3], in test [4] and in [5] was inactive. Also, the compound was called inactive in [6], in [7], in [8], in test [9], in [10] and in test [12]. For the same compound, in [13], the result was inactive.

Turning to `CCC(C)Nc1c([N+](=O)[O-])cc(C(C)(C)C)cc1[N+](=O)[O-]` (configuration not stated), the call in [2], in test [5], in [6], in [7] and in test [8] was inactive. Besides, the AC50 in test [9] was 8.79 µM (active); in test [10], 15.1 µM (active); in [12] it was 17.8 µM (active); in test [13], 24.8 µM (active).

With `O=S1OCC2C(CO1)C1(Cl)C(Cl)=C(Cl)C2(Cl)C1(Cl)Cl` (configuration not stated), the outcome in test [3], in test [14], in [4], in test [5], in test [6] and in test [7] was inactive. The call in test [8], in test [15], in test [9], in [10] and in [11] was inactive. For the same compound, the figures for the AC50 in test [12] and in [13] were 15.9 µM (active) and 30.3 µM (active), respectively.
